One assay concerns RARg homodimer (NR concentration 270 nM). Kind of assay: PBM binding z-score (relative to random genomic background probes); higher = stronger binding; sequences stand for … in GC…GCGATTGACAGCGTAGAATGAAGG
In outline:
(§1)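 Binding z-scores take random background probes as their reference. They come from custom Agilent 4×180K protein-binding microarrays incubated 1 h with ligand-free nuclear receptor dimers, with antibodies against each partner (one per run) detecting binding. Scanned fluorescence was regression-normalized.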
In the case of ATATGTAGGTTAAGGGACATTCAGGTTGGTTCGC, the PBM binding z-score came to 1.27.
Turning to ATCTCTAGGTAACCAAGTTCAGTGAGTGCCGAAC, the PBM binding z-score was found to be 0.796.
Still for that read-out and setting: then GCACACAGGTGAAACGCAGGTAACTCAGGGTGGC, with 0.263; and TCTAGTTGGTCACGGAGGTTACACACGACGGGTA, with 2.43; and TCTTGGAGATCAGCAGGTTAAGAAAGCTGGCCAA, with -0.56.
On the same count and under the same terms, then ATATGTAGGTTATCGGGTCATGCAGTTTGCGCAT, with 2.66; and GCAGACAGGTGAAACGCAGGTCACTCAGGGTGGC, with 2.47.
The sequence GCTGCTAGGTCAGGTTGGTCCGCTAACGGGTACG gave a PBM binding z-score of 3.46.
The same measure, in the same setting: then CGACCAAGGTCATAGGAGGTCAGTGAAGACAGAT, with 7.3; and CGTCCAAGGTCAGAGAGGTCAGTGGATGCCGAGT, with 7.05.
The sequence CGTCCAAGGCCAGCAGGTCAGTGAAAGCGACGTG returned a PBM binding z-score of 2.
Same read-out and setting: then GCAGACAGGTGAAACGCAGGGAACTCAGGGTGGC, with 0.108.
In turn, CGTCCAAGGTCAGAGAGGTTAGTGAATGCCGAGT registered a PBM binding z-score of 5.08.
In turn, TAGCCTAGGTCATTGGCCCAGTATAGTACGCATC displayed a PBM binding z-score of 4.14.
The sequence GATACAGGGTCAAGGCCAGTGTACGCGTATTGAT registered a PBM binding z-score of 5.38.
On the same count and under the same terms, the result for TGTCTAAGTTCAAAGGTAACGTAAGTATCCACAC reads 3.63.
In turn, CTCGAAAGGTCGTGCTCAGGTGGGTATACCAAAC had a PBM binding z-score of 3.96.
In turn, CGAACTAGGTCATCCACGACAGTGAATACATTGA gave a PBM binding z-score of 4.77.
Take ACTAGTTGGTCAGCTGAAGTCACACACAATTCGG: the PBM binding z-score stood at 0.796.
Take TAATATAGGTAAACAGGTGAAAGTCCGTAAGTTA: the PBM binding z-score was determined as 0.756.
In turn, CCTTACGGGTCGCGAGGTTATAGCACGACGAGCG registered a PBM binding z-score of 2.09.
Consider TCTAGGAGGCCAGAGGGTCACTCAAGAGGTACGG, for which the PBM binding z-score was 2.32.
Same read-out and setting: then CCTACTGGGCAACGAAAGGTCATTGATTCAGTGA, with 4; and AGCATGAGGTTAAGATCAGGGAAACAGAATACAT, with 1.62.
Sequence TAACCAAGGTGAGCTGAGGTCGTTGATCCAACTC showed a PBM binding z-score of 0.926.
On to TCATTTAGGTAAACAGGTGAAAGTCCGTAAGTTA, for which the PBM binding z-score was 0.406.
The same measure, in the same setting: the result for CCTCTGAGGACAACAGGAGGTCAGAGCTGCCAGA reads 3.51.
CAAACTAGGTCAAGCTCAAAGTCGGTTTGTGCCA yielded a PBM binding z-score of 4.98.
GCTGCTACGTCAACTGATGGTCAGCTAAAGCTCG: the PBM binding z-score is -0.441.
Same read-out and setting: then ACTTACGGGTGAACGAGGTTATAGCACGCGTATA, with 0.987.
The sequence ATCGAAAGGTCGACAAGGTGAGTATACACCGTTT showed a PBM binding z-score of 3.99.
On to GGAACGAGGGCAAGGTGATAGCAGAGTTTGATGG, for which the PBM binding z-score was 2.2.
Take CGTCCAAGGTCAGAGAGGTCAGAGAATGCCGAGT: the PBM binding z-score was 7.09.
Turning to CCCAGTTGGTCAGGAGGTCACACACCGGATATGA, the PBM binding z-score was 4.25.
In turn, ACTATTAGTTGAGGCGAGGGCAACCGATAGGTTG had a PBM binding z-score of 0.748.
As to ACAGACAGGTGCTGAAGGTAACTCAGGCTATCAT, the PBM binding z-score amounted to 0.00684.
Sequence GCTCGCAGGACAAGGTCAGAGCTTTGTCCGTAGA had a PBM binding z-score of 2.74.
For CCGACTGGCGCAGAAAGGTTACCATACCATCCGG, the PBM binding z-score was found to be 0.575.
The sequence CCAGACAGGTGAAAGGTATCTCAGTCTGGTACGC had a PBM binding z-score of 0.554.

Another assay has as its system RXRa DBDmut IVT, anti-RXR (DBD mutation: RXRa K156A/R161A, NR concentration 90 nM). The description is as above. In outline:
as §1
As for ATATGTAGGTTAAGGGACATTCAGGTTGGTTCGC, the PBM binding z-score worked out at 0.615.
The sequence ATCTCTAGGTAACCAAGTTCAGTGAGTGCCGAAC returned a PBM binding z-score of 1.34.
For GCACACAGGTGAAACGCAGGTAACTCAGGGTGGC, the PBM binding z-score is -0.192.
Same read-out and setting: the result for TCTAGTTGGTCACGGAGGTTACACACGACGGGTA reads 0.609; that for TCTTGGAGATCAGCAGGTTAAGAAAGCTGGCCAA, 0.285.
With ATATGTAGGTTATCGGGTCATGCAGTTTGCGCAT, the PBM binding z-score turned out to be 0.921.
Same read-out and setting: then GCAGACAGGTGAAACGCAGGTCACTCAGGGTGGC, with -0.32.
As for GCTGCTAGGTCAGGTTGGTCCGCTAACGGGTACG, the PBM binding z-score came out at 0.513.
Same read-out and setting: the result for CGACCAAGGTCATAGGAGGTCAGTGAAGACAGAT reads 3.53; that for CGTCCAAGGTCAGAGAGGTCAGTGGATGCCGAGT, 3.42; that for CGTCCAAGGCCAGCAGGTCAGTGAAAGCGACGTG, -0.479.
GCAGACAGGTGAAACGCAGGGAACTCAGGGTGGC displayed a PBM binding z-score of -1.09.
In turn, CGTCCAAGGTCAGAGAGGTTAGTGAATGCCGAGT gave a PBM binding z-score of 2.6.
With TAGCCTAGGTCATTGGCCCAGTATAGTACGCATC, the PBM binding z-score was found to be 1.51.
GATACAGGGTCAAGGCCAGTGTACGCGTATTGAT showed a PBM binding z-score of 2.22.
With TGTCTAAGTTCAAAGGTAACGTAAGTATCCACAC, the PBM binding z-score was found to be 4.28.
On the same count and under the same terms, the result for CTCGAAAGGTCGTGCTCAGGTGGGTATACCAAAC reads 1.68; that for CGAACTAGGTCATCCACGACAGTGAATACATTGA, 2.28; that for ACTAGTTGGTCAGCTGAAGTCACACACAATTCGG, 0.337.
Consider TAATATAGGTAAACAGGTGAAAGTCCGTAAGTTA, for which the PBM binding z-score was determined as 0.169.
With CCTTACGGGTCGCGAGGTTATAGCACGACGAGCG, the PBM binding z-score was determined as 0.0933.
For TCTAGGAGGCCAGAGGGTCACTCAAGAGGTACGG, the PBM binding z-score is 0.451.
As for CCTACTGGGCAACGAAAGGTCATTGATTCAGTGA, the PBM binding z-score was 0.496.
In turn, AGCATGAGGTTAAGATCAGGGAAACAGAATACAT had a PBM binding z-score of 0.954.
On to TAACCAAGGTGAGCTGAGGTCGTTGATCCAACTC, for which the PBM binding z-score is -0.0437.
TCATTTAGGTAAACAGGTGAAAGTCCGTAAGTTA displayed a PBM binding z-score of 1.59.
Turning to CCTCTGAGGACAACAGGAGGTCAGAGCTGCCAGA, the PBM binding z-score is 1.29.
With CAAACTAGGTCAAGCTCAAAGTCGGTTTGTGCCA, the PBM binding z-score amounted to 1.53.
Sequence GCTGCTACGTCAACTGATGGTCAGCTAAAGCTCG displayed a PBM binding z-score of -0.129.
In the case of ACTTACGGGTGAACGAGGTTATAGCACGCGTATA, the PBM binding z-score amounted to 0.294.
ATCGAAAGGTCGACAAGGTGAGTATACACCGTTT returned a PBM binding z-score of 0.788.
Sequence GGAACGAGGGCAAGGTGATAGCAGAGTTTGATGG showed a PBM binding z-score of 1.62.
Turning to CGTCCAAGGTCAGAGAGGTCAGAGAATGCCGAGT, the PBM binding z-score was determined as 3.52.
CCCAGTTGGTCAGGAGGTCACACACCGGATATGA registered a PBM binding z-score of -0.0617.
Same read-out and setting: then ACTATTAGTTGAGGCGAGGGCAACCGATAGGTTG, with 0.263; and ACAGACAGGTGCTGAAGGTAACTCAGGCTATCAT, with -0.376.
Same read-out and setting: the result for GCTCGCAGGACAAGGTCAGAGCTTTGTCCGTAGA reads 0.16.
With CCGACTGGCGCAGAAAGGTTACCATACCATCCGG, the PBM binding z-score is -0.469.
Same read-out and setting: the result for CCAGACAGGTGAAAGGTATCTCAGTCTGGTACGC reads 0.109.

For the origin of these results see the supplement of paper PMC6555819.
